Compound activity: PubChem, several laboratories
A selection: hits, their analogues and other compounds. The true share with any hit is near 6.6%.
BoNT-F LC inh = blocks Botulinum neurotoxin F light chain protease. inhibition, % at 10 µM. Multiplex microsphere protease cleavage assay, flow cytometry. actives 0.22% (n = 360,000). AID 588497; in the data active means inhibition above about 35%, passing the limit was not always enough; inconclusive means no clear call, values can overlap the other calls; further: plate controls were buffer without enzyme for full effect and enzyme alone for no effect
Bead autofluor = counter-screen for toxin protease inhibitors: compound fluorescence | compound autofluorescence counterscreen, microsphere flow cytometry; hits give high values | fluorescence intensity (no concentration beside the values) | actives 3.1% (n = 360,000) | AID 624483; in the data active means fluorescence intensity above about 16000; inconclusive means no clear call, values can overlap the other calls
BoNT-A LC inh2 = BoNT A light chain protease inhibition. multiplex microsphere protease substrate cleavage, flow cytometry. inhibition, % at 10 µM. actives 0.17% (n = 360,000). AID 588499; further: plate controls were buffer without enzyme for full effect and enzyme alone for no effect
GDH-TPI counter = inhibits GDH-TPI coupling enzymes, artifact for Mtb FBA screen | GDH-TPI coupled enzyme counterscreen, NADH absorbance | inhibition, % at 4.8 µM | actives 1.2% (n = 360,000) | AID 588335; in the data active means inhibition above about 30%;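 further: 0% = DMSO wells and 100% = wells lacking the enzyme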
Anthrax LF prot = blocks Bacillus anthracis lethal factor protease. multiplex microsphere protease cleavage assay, LF. inhibition, % at 10 µM. actives 0.12% (n = 360,000); further: plate controls were buffer without enzyme for full effect and enzyme alone for no effect
Target sequence (P15917 whole entry, looked up): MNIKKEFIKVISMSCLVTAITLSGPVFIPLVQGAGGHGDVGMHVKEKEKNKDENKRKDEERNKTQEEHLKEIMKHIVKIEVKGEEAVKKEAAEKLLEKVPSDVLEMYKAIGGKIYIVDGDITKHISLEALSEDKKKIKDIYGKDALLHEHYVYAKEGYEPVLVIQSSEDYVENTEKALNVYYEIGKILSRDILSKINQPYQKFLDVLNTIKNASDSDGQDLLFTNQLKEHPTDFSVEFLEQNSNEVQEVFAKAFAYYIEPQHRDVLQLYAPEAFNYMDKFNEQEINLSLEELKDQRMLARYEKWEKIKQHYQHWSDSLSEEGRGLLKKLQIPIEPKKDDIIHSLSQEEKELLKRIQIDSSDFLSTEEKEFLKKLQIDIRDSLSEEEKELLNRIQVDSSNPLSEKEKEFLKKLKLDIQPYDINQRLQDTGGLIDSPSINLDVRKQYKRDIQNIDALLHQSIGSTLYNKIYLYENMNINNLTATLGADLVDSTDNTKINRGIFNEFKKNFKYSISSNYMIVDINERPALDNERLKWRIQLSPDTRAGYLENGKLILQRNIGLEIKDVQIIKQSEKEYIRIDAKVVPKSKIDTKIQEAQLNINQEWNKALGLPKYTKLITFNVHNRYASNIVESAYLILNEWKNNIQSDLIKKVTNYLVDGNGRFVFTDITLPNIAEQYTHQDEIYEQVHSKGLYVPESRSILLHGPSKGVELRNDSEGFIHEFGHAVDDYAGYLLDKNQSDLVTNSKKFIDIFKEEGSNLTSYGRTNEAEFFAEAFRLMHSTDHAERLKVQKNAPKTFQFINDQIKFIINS
FBA Mtb inh = Mtb fructose-bisphosphate aldolase inhibition; inhibition, % at 1 µM; P9WQA3; purified M. tuberculosis FBA, fluorescence read-out; actives 2.3% (n = 360,000); AID 588726; in the data active means inhibition above about 27%;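 further: 0% = vehicle and 100% = reference inhibitor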
An asterisk follows results filed as active; ? = inconclusive; / = no result given. Unless noted, no stated cut-off is given here; in the data, active means inhibition above about 30%; inconclusive means no clear call, values can overlap the other calls; inactive means below that.

SMILES	BoNT-F LC inh	Bead autofluor	BoNT-A LC inh2	GDH-TPI counter	Anthrax LF prot	FBA Mtb inh
CCCCCCN1CCN(C2CN(Cc3ccc(F)cc3)S(=O)(=O)C2)CC1 (stereo unspecified)	-2.1	4244	0.4	/	-9.0	2.7
Cc1cc(C)n(-c2nc(SCCN(C)C)c3c4c(sc3n2)CCCC4)n1	-9.0	17751*	-7.3	10.6	-2.4	10.1
COCc1ccc(C(=O)N(C)C2CCCN(Cc3ccccc3F)C2)o1 (stereo unspecified)	4.0	4299	4.2	3.5	-5.5	1.9
O=c1[nH]cnc2sc3c(c12)CCCC3	-7.1	23869*	-3.0	-7.8	-1.6	2.2
CCSc1ncccc1C(=O)N[C@@H](CCSC)C(=O)OC	/	/	/	-3.8	/	2.9
NS(=O)(=O)c1ccc(CNC(=O)/C=C/c2ccc(Cl)c(Cl)c2)cc1	2.7	2574	0.1	2.9	2.3	-1.1
O=C(Cn1nc(-c2ccccc2)ccc1=O)NCC1COCCO1 (stereo unspecified)	6.9	19171*	4.3	5.0	-5.2	-1.8
CCC(Oc1ccccc1)C(=O)NCCOC (stereo unspecified)	-6.6	2675	-1.1	2.2	-1.2	-0.6
COc1cc(Br)c(C(C)NC(=O)c2ccccc2)cc1OC (stereo unspecified)	-4.1	21305*	-1.7	-4.4	-1.5	-2.6
CCn1c(C)cc(/C=C2\NC(=O)N(Cc3ccc(Cl)cc3)C2=O)c1C	-3.5	8285	1.4	25.0	-6.8	3.1
O=c1[nH]c(-c2ccccc2Cl)nc2c1sc(=S)n2-c1ccccc1	-0.1	4138	0.9	15.1	-3.2	-5.9
Cc1ccc(C(=O)NNC(=O)c2n[nH]c(=O)c3ccccc23)cc1C	-12.9	3914	-1.6	7.3	-13.3	2.0
O=C1/C(=C/c2ccccc2)CN(C(=O)CCN2CCOCC2)C/C1=C\c1ccccc1	-9.1	3119	-0.3	37.1*	5.2	3.0
COc1ccc(-n2cc3c(-c4cccc(Br)c4)nnc(C)c3n2)cc1	30.9	48432*	7.7	5.8	17.3	1.2
OC(c1cccnc1)c1nc(-c2cccc(F)c2)cs1 (stereo unspecified)	-3.3	4021	-0.3	-8.0	-0.8	2.3
CNC(=O)c1cc2cccc(OC)c2oc1=O	-9.1	2469	0.0	11.6	0.6	3.4
Cc1cccc(-c2noc(CCC(=O)NCC3CCCO3)n2)c1 (stereo unspecified)	-1.2	23287*	0.3	3.7	1.4	-5.1
COC(=O)c1ccsc1NC(=O)CSc1nnnn1-c1ccccc1SC	-4.0	24392*	-3.6	7.5	-0.6	2.1
CC1CCC/C(=C\c2ccc(O)cc2)C1=O (stereo unspecified)	/	/	/	32.4*	/	0.5
COc1ccc(-n2nc(C(=O)N3CCC(N4CCCCC4)CC3)c3c4ccccc4n(C)c3c2=O)cc1	1.1	7052	0.1	7.8	0.7	2.7
COC(=O)c1cc(C(=O)OC)n(Cc2ccc(Br)cc2)n1	-4.9	21618*	?	-9.8	-2.3	0.0
Cc1ccc(C(=O)NCc2ccco2)cc1S(=O)(=O)Nc1cccc(Cl)c1	2.1	21942*	?	4.1	-0.6	-1.8
S=C1NCc2cncnc2N1	8.0	6054	-0.4	/	-4.8	4.3
CCC1=C(OC(=O)N(CC)CC)N2C(=O)OC(=NCC3CC3)[C@]2(Cc2ccccc2)[C@H]2C1=CC[C@H]1C(=O)N(c3ccccc3)C(=O)[C@H]12	-7.2	4084	-0.3	1.3	-1.1	2.0
O=C(CSc1nnc(C2CC2)n1Cc1ccccc1)N1CCNC1=O	-1.9	3776	-0.4	2.3	2.6	-2.9
SMILES	BoNT-F LC inh	Bead autofluor	BoNT-A LC inh2	GDH-TPI counter	Anthrax LF prot	FBA Mtb inh
Cc1c(NS(=O)(=O)N2CCCCC2)c(=O)n(-c2ccccc2)n1C	-0.4	16324*	0.5	5.6	-0.5	-0.1
COc1ccc(Oc2c(C)oc3c(CN(C)C)c(O)ccc3c2=O)cc1	5.2	10116	1.0	26.2	0.4	42.7*
CC1CCCCN1N=Nc1nc2c([nH]1)c(=O)n(C)c(=O)n2C (stereo unspecified)	-4.8	2807	-0.4	39.5*	4.8	-1.1
COc1ccc(C(=O)NC2=NCCS2)cc1S(=O)(=O)N1CCCCC1C (stereo unspecified)	-5.4	3468	-1.1	0.0	-5.0	1.2
CCCn1c(SCC(=O)N2CCN(c3ccc(OC)cc3)CC2)nc2c1c(=O)n(C)c(=O)n2C	-1.3	19577*	-0.1	-0.5	-1.7	0.3
CCC(=O)OCCNc1cc(Sc2nc3ccccc3s2)c2nonc2c1[N+](=O)[O-]	11.2	15341	?	11.2	16.9	-10.9
CCCCCCOc1ccc(C(=O)n2cnc(N)n2)cc1	-2.0	21741*	1.8	-0.5	0.8	1.7
Cc1ccc(NC(=O)CN(Cc2ccccc2)S(C)(=O)=O)cc1C	-0.8	20638*	0.3	-3.1	0.6	1.5
O=C(NC1CCCC1)C(c1ccc(F)cc1)N(Cc1ccc(F)cc1)C(=O)CCl (stereo unspecified)	5.6	7443	0.7	9.9	-1.4	-0.5
CCOC(=O)c1c(NC(=O)COC(=O)C2CCC2)sc(C(=O)N(C)C)c1C	-12.7	7915	-7.7	2.1	-0.5	1.8
O=C(CSc1nc(=O)n2ccccc2n1)N1CCCCCC1	/	/	/	24.4	/	-0.6
O=C(NCc1cccnc1)/C(=C/c1ccc(-c2cccc(C(F)(F)F)c2)o1)NC(=O)c1ccccc1	-9.0	22544*	?	32.5*	-2.1	2.0
Cc1ccc(NCCC(=O)c2ccc(Cl)cc2)cc1	-0.7	10041	-0.6	-3.2	0.3	0.6
Cc1cc(N(CCCl)CCCl)ccc1/C=N/NC(=O)c1ccco1	7.7	3112	0.3	49.3*	-0.2	-0.4
CC1(C)Cc2ccccc2-c2nc(NCCCO)[nH]c(=O)c21	0.6	4110	0.6	11.4	-10.0	199.8*
CCN(CC)S(=O)(=O)c1cccc(NC(=O)C2SC(=Nc3ccc(C)cc3C)C(C(=O)NCC3CCCO3)=C2N)c1 (stereo unspecified)	-5.4	23589*	-0.4	-5.7	-0.8	-3.5
CCc1cc(C(=O)NC(C)C2CCCO2)cs1 (stereo unspecified)	-1.7	6538	-3.6	1.0	-1.3	-0.7
O=C(NCc1cccc(Br)c1)c1cc(-c2ccccc2)nn1CC1CC(c2cccc([N+](=O)[O-])c2)=NO1 (stereo unspecified)	-3.9	2872	0.3	3.5	2.2	-1.9
Cc1ccc(-c2noc(CN(C(=O)C34CC5CC(CC(C5)C3)C4)C(C)C)n2)cc1	-2.4	22906*	0.1	0.0	-3.1	0.2
COc1ccccc1N1C(=O)S/C(=C\c2ccc(C)s2)C1=O	/	/	/	34.3*	/	2.3
O=C(COc1ccccc1Br)NCc1ccco1	-0.2	16469*	-0.7	-5.1	-0.2	-5.3
